Out of some 300,000 compounds screened, about 1,700 (0.57%) were called active. Not shown: some 2% with an inconclusive outcome. This is one part of a sample in which actives are shown more often than they occur.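 The calls were made as follows: active = growth inhibition above about 58% in most replicates (limit read from the data, passing the limit was not always enough); inconclusive = exactly half the replicates above a set limit; inactive = most replicates below a set limit.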
test: C. albicans growth inhibition with fluconazole, primary screen, CaCi-2 strain, Alamar Blue fluorescence (AID 1979);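 also: all wells also contain fluconazole at 8 µg/ml as a sub-toxic cotreatment; 0% = median of DMSO wells and 100% = median of geldanamycin control wells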; conditions: C. albicans CaCi-2 (fluconazole-resistant clinical isolate) + fluconazole, 48 h, active compounds read high, concentration not given here

**Q.** For `OC(COCCC12CC3CC(CC(C3)C1)C2)CN1CCCCC1` (stereo unspecified), which growth inhibition is on record?
**A.** Its growth inhibition is 8.32% (inactive).

**Q.** For `Cc1ccc(Nc2c3c(nc4ccccc24)CCC3)cc1`, which growth inhibition is on record?
**A.** Its growth inhibition is 70.5% (inactive).

**Q.** Which growth inhibition does the source give for `COC(=O)Cc1[nH]n(-c2nc3ccccc3s2)c(=O)c1C(C)=Nc1ccc(OC)cc1` here?
**A.** The growth inhibition was 5.2% (inactive).

**Q.** For `Cn1c(N2CCOCC2)c(C=O)c2ccccc21`, which growth inhibition is on record?
**A.** The growth inhibition was -1.88% (inactive).

**Q.** For `O=C(N/N=C/c1sc(N2CCCCC2)nc1-c1cccs1)c1cccnc1`, which growth inhibition is on record?
**A.** Its growth inhibition is 94.5% (active).

**Q.** Which growth inhibition does the source give for `Cc1ccn2c(=O)nc(SCC(=O)NCc3ccc4c(c3)OCO4)nc2c1` here?
**A.** The growth inhibition was 1.59% (inactive).

**Q.** For `COCCOC(=O)C1=C(C)NC(=O)NC1c1cc2c(cc1Br)OCO2` (stereo unspecified), which growth inhibition is on record?
**A.** The growth inhibition was -1.28% (inactive).

**Q.** For `Cc1c(Cl)c([N+](=O)[O-])nn1CCCC(=O)Nc1cc(Cl)ccc1Cl`, which growth inhibition is on record?
**A.** The growth inhibition was 0.816% (inactive).

**Q.** For `CCC1(c2ccccc2)NC(=O)N(CC(=O)Nc2ccccc2C(=O)NC2CCCC2)C1=O` (stereo unspecified), which growth inhibition is on record?
**A.** Its growth inhibition is 2.41% (inactive).

**Q.** With `O=C(c1ccc(Cl)s1)N(Cc1nnc(-c2ccccc2Cl)o1)C1CC1` as the compound, how does the growth inhibition read?
**A.** The growth inhibition was -12.7% (inactive).

**Q.** For `O=C(Nc1cccc2c1CCCC2)c1ccc(F)cc1`, which growth inhibition is on record?
**A.** Its growth inhibition is -3.5% (inactive).

**Q.** With `COc1ccc(S(=O)(=O)NCc2cccnc2)cc1NC(=O)c1ccc(C)cc1` as the compound, how does the growth inhibition read?
**A.** Its growth inhibition is -3.27% (inactive).

**Q.** With `Cc1nc2c(c(C)nn2-c2ccccc2)c(C)c1C` as the compound, how does the growth inhibition read?
**A.** The growth inhibition was 1.68% (inactive).

**Q.** For `COc1cccc(/C=N/Nc2ncc(C(F)(F)F)cc2Cl)c1O`, which growth inhibition is on record?
**A.** The growth inhibition was 3.96% (inactive).

**Q.** With `COc1ccc(C2=NN(C(C)=O)C(c3ccccc3)C2)cc1` (stereo unspecified) as the compound, how does the growth inhibition read?
**A.** The growth inhibition was -6.81% (inactive).

**Q.** With `CCOC(=O)C1=C(c2ccccc2)NC(=O)NC1c1cc(OCC)c(O)c([N+](=O)[O-])c1` (stereo unspecified) as the compound, how does the growth inhibition read?
**A.** The growth inhibition was 38% (inactive).

**Q.** Which growth inhibition does the source give for `CCc1ccccc1NC(=O)c1cc(-c2ccc3c(c2)OCO3)on1` here?
**A.** Its growth inhibition is -0.103% (inactive).

**Q.** Which growth inhibition does the source give for `CCOc1cc(C(=O)Nc2ccc(S(=O)(=O)Nc3cnc4ccccc4n3)cc2)cc(OCC)c1OCC` here?
**A.** Its growth inhibition is 19.7% (inactive).

**Q.** With `Oc1ccc2ccccc2c1N=Nc1nccs1` as the compound, how does the growth inhibition read?
**A.** Its growth inhibition is 0.433% (inactive).

**Q.** With `CCOc1ccc(-n2c(O)c(/C=N/c3ccnn3Cc3ccncc3)c3ccccc3c2=O)cc1` as the compound, how does the growth inhibition read?
**A.** The growth inhibition was 15.4% (inactive).

**Q.** With `CC12CCC(C(=O)N(c3cccc(Cl)c3)C1=O)C2(C)C` (stereo unspecified) as the compound, how does the growth inhibition read?
**A.** The growth inhibition was -3.94% (inactive).

**Q.** With `O=C(O)c1ccc(S(=O)(=O)N2CCC(Cc3ccccc3)CC2)cc1` as the compound, how does the growth inhibition read?
**A.** The growth inhibition was -2.12% (inactive).

**Q.** For `CCOc1ccc(NC(=O)COc2ccc(C(=O)N3CCC(C(N)=O)CC3)cc2OC)cc1`, which growth inhibition is on record?
**A.** Its growth inhibition is -4.97% (inactive).

**Q.** With `Oc1c(C(c2ccccn2)N2CCOCC2)ccc2cccnc12` (stereo unspecified) as the compound, how does the growth inhibition read?
**A.** Its growth inhibition is 85.8% (active).

**Q.** With `CS(=O)(=O)c1ccc(Cl)c(NC(=O)COC(=O)c2cccc(S(=O)(=O)N3CCCC3)c2)c1` as the compound, how does the growth inhibition read?
**A.** The growth inhibition was -1.03% (inactive).

**Q.** Which growth inhibition does the source give for `Cc1nc2sc3c(c2c(=O)n1NC(=O)CCl)CCCC3` here?
**A.** The growth inhibition was 9.31% (inactive).

**Q.** With `Cc1ccc(-n2nc3ccc(NC(=O)/C=C/c4ccco4)cc3n2)cc1C` as the compound, how does the growth inhibition read?
**A.** Its growth inhibition is 20% (inactive).

**Q.** For `Cc1ccc(N=C2SCCCN2C(=O)c2cccc(N3C(=O)CCC3=O)c2)cc1Cl`, which growth inhibition is on record?
**A.** The growth inhibition was -7.25% (inactive).

**Q.** For `O=c1c(-c2cccc(Cl)c2)c[nH]n1-c1ccccc1`, which growth inhibition is on record?
**A.** The growth inhibition was 0.955% (inactive).

**Q.** Which growth inhibition does the source give for `Cc1ccc(/C=N/NC(=O)C2=NNC(c3ccccc3)(c3ccccc3)C2)c(O)c1` here?
**A.** The growth inhibition was 102% (active).

**Q.** Which growth inhibition does the source give for `Cc1nnsc1C(=O)N/N=C/c1ccccc1Cl` here?
**A.** The growth inhibition was -6.46% (inactive).

**Q.** For `Cc1cccc(NS(=O)(=O)c2ccc(C(=O)NCC(C)(C)N3CCOCC3)cc2)c1C`, which growth inhibition is on record?
**A.** Its growth inhibition is -3.65% (inactive).

**Q.** With `COc1ccc2cc(S(=O)(=O)Nc3ccccn3)ccc2c1` as the compound, how does the growth inhibition read?
**A.** The growth inhibition was -0.283% (inactive).

**Q.** Which growth inhibition does the source give for `COc1cccc(/C=N/Nc2cc(C)nc(-c3ccccc3O)n2)c1O` here?
**A.** Its growth inhibition is 112% (active).

**Q.** For `Cc1c(CCO)sc[n+]1CC(=O)OC12CC3CC(CC(C3)C1)C2`, which growth inhibition is on record?
**A.** The growth inhibition was -19.8% (inactive).

**Q.** With `COc1ccc(N(C(=O)c2ccc(C)cc2)S(=O)(=O)c2cccs2)cc1` as the compound, how does the growth inhibition read?
**A.** The growth inhibition was 4.35% (inactive).

**Q.** Which growth inhibition does the source give for `C/[N+]([O-])=C\c1ccc([N+](=O)[O-])o1` here?
**A.** The growth inhibition was 110% (active).

**Q.** Which growth inhibition does the source give for `COc1ccc(-n2cnnc2SCC(=O)Nc2cccc(S(N)(=O)=O)c2)cc1` here?
**A.** The growth inhibition was -1.9% (inactive).

**Q.** Which growth inhibition does the source give for `COc1cccc(/C=N/NC(=O)c2[nH]nc3c2CCc2ccccc2-3)c1O` here?
**A.** The growth inhibition was 89.9% (active).

**Q.** Which growth inhibition does the source give for `O=C(CC(NCCN1CCOCC1)C(=O)O)Nc1cccc(Cl)c1` (stereo unspecified) here?
**A.** The growth inhibition was 90.7% (active).

**Q.** With `COc1cc(OC)cc(-c2nnc(SCC(=O)Nc3ccc(C(=O)O)cc3)s2)c1` as the compound, how does the growth inhibition read?
**A.** The growth inhibition was -1.63% (inactive).

**Q.** With `COc1cc(C2NC(=O)NC(c3ccccc3)=C2C(C)=O)c(Br)cc1OCC(N)=O` (stereo unspecified) as the compound, how does the growth inhibition read?
**A.** The growth inhibition was 6.65% (inactive).

**Q.** For `CC(C)NC(=S)N1CCN(C(c2ccccc2)c2ccccc2)CC1`, which growth inhibition is on record?
**A.** Its growth inhibition is 11.5% (inactive).

**Q.** Which growth inhibition does the source give for `Oc1ccc(CN2CCN(c3ncccn3)CC2)cc1` here?
**A.** Its growth inhibition is -5.62% (inactive).

**Q.** With `C[C@@H]1C[C@@H]2O[C@H]2/C=C\C=C\C(=O)Cc2c(Cl)c(O)cc(O)c2C(=O)O1` as the compound, how does the growth inhibition read?
**A.** The growth inhibition was 84.1% (active).

**Q.** Which growth inhibition does the source give for `Nc1ccc(SCCN2C(=O)c3ccccc3C2=O)cc1` here?
**A.** Its growth inhibition is 103% (active).

**Q.** For `NNC(=O)C1CCCn2c1nc1sc3c(c1c2=O)CCCC3` (stereo unspecified), which growth inhibition is on record?
**A.** Its growth inhibition is 2.28% (inactive).

**Q.** With `N[C@@H](Cc1ccccc1)C(=O)N1CCC(C(=O)NCC(=O)Nc2ccc(F)cc2)CC1` as the compound, how does the growth inhibition read?
**A.** The growth inhibition was -10.4% (inactive).

**Q.** Which growth inhibition does the source give for `C#CCOCCOCCOCCNc1nc(N2CCN(C(=O)C([C@@H](C)CC)n3cc(C(N)COC(=O)C(F)(F)F)nn3)CC2)nc(N2CCN(C(=O)[C@H](CCCCN)n3cc(C(N)CC(C)C)nn3)CC2)n1` (stereo partly specified) here?
**A.** The growth inhibition was 4.02% (inactive).

**Q.** For `Oc1ccccc1/C=N/n1c(-c2cccs2)n[nH]c1=S`, which growth inhibition is on record?
**A.** Its growth inhibition is -0.357% (inactive).

**Q.** For `Cn1c(NN)nc2sc3c(c2c1=O)CCC3`, which growth inhibition is on record?
**A.** Its growth inhibition is 87.2% (active).

**Q.** Which growth inhibition does the source give for `Cc1c(CCC(=O)O)c(=O)oc2c(C)c(OCc3ccccc3Cl)ccc12` here?
**A.** The growth inhibition was 16.4% (inactive).

**Q.** For `CN(C(=O)CC(NC(=O)c1ccccc1)(c1ccccc1)c1ccccc1)c1ccccc1`, which growth inhibition is on record?
**A.** Its growth inhibition is 91.8% (active).

**Q.** Which growth inhibition does the source give for `O=C(CN(C(=O)c1csnn1)c1cccc(Cl)c1)NC1CCCC1` here?
**A.** Its growth inhibition is 9.33% (inactive).

**Q.** With `Cc1noc(C)c1COc1ccccc1C(=O)N(C)CC(=O)Nc1cccc(F)c1` as the compound, how does the growth inhibition read?
**A.** Its growth inhibition is 3.18% (inactive).

**Q.** For `COc1cccc(C(=O)NNC(=O)c2ccccc2Br)c1`, which growth inhibition is on record?
**A.** The growth inhibition was 110% (active).

**Q.** For `O=C(O)CN1CCN(C(c2ccccc2)c2ccccc2)CC1`, which growth inhibition is on record?
**A.** The growth inhibition was -6.25% (inactive).

**Q.** For `O=C(CCCCO)c1ccc(O)c(Cl)c1`, which growth inhibition is on record?
**A.** Its growth inhibition is -0.4% (inactive).

**Q.** Which growth inhibition does the source give for `OCCCNc1nc(-c2ccccc2)c2cc(Cl)ccc2n1` here?
**A.** Its growth inhibition is 14.2% (inactive).

**Q.** Which growth inhibition does the source give for `COc1ccc(C(=O)NNC(=S)NC(=O)c2ccccc2[N+](=O)[O-])cc1` here?
**A.** Its growth inhibition is 5.98% (inactive).

**Q.** For `COc1ccc(C(=O)NC(=S)NNC(=O)c2c(-c3ccccc3)noc2C)cc1`, which growth inhibition is on record?
**A.** Its growth inhibition is 32.7% (inactive).

From PubChem BioAssay AID1979 (Broad Institute, 2009)
